Screen size: about 53,000 sequences; about 3,700 (7%) were called active.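 Rule for the calls: active = gene knockdowns whose robust z-score for IL-1 alpha signal is at least 2 or at most -2, so actives lie on both sides; inactive = the rest.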 Shown is part of a subset that was picked to be rich in actives.

The experiment can be described thus: Components of the Cytosolic LPS Sensing Pathway: Gene Identification via Genome-wide siRNA Screen.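 Note: robust z of the log signal after scaling to non-targeting control siRNA wells of the plate.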 Conditions: RAW264.7 macrophages, IL-1a HTRF, actives lie on both sides, screened at 100 nM (by protocol), cells primed 5 h with Pam3CSK4 first. The method in brief:
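RAW264.7 mouse macrophages reverse-transfected with single siRNAs (100 nM final) for 48h, primed with Pam3CSK4 for 5 hours, then transfected with LipidA for 24 hour. Supernatant IL-1a read by HTRF; values normalized to negative-control median, log-transformed robust z-scores.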
(In TR-FRET formats the signal depends on donor and acceptor labels being close together.)
In the case of CGAUCCUCAUCUUUAUAUATT against Agbl1, the z-score is -0.33 (inactive).
Take GGACUUUGAUCAGCUGUCUTT against Tmem17: the z-score was -2.12 (active).
GCAUGUUCGCACGUGUCAATT against 5330439B14Rik: the z-score was -1.05 (inactive).
“CGUAAGAUUGACUCUAGUATT against Prl6a1”: the z-score is 0.326 (inactive).
Take GGAUUCAGGAACACGGAGATT against D17H6S53E: the z-score is 2.29 (active).
As to “GGAGGUAGGAGCCAUAAGATT against Pter”, the z-score is -0.58 (inactive).
Take CCGAGCUAGAUCAGCUAUUTT against Mertk: the z-score was -1.45 (inactive).
Consider GGCAAUGACCUUGUAAAGATT against Tomm34, for which the z-score was -1.56 (inactive).
Turning to GGAAGAAUGUGAUGACUCATT against Zfp11, the z-score is -0.471 (inactive).
Turning to GGUCUCUAGUGGAAAAGCATT against A430093F15Rik, the z-score is -3.05 (active).
As for GGACAAUGCCCUGUAUCAGTT against Clic3, the z-score was -0.822 (inactive).
For the sequence GGGUGGUGGCAUUAAACUUTT against Stk36, the z-score is 1.75 (inactive).
Regarding GGUGAAGGUACGAGUAAGATT against Prkra, the z-score is -0.809 (inactive).
In the case of GGACCAGUUAUCCUCACUGTT against Eapp, the z-score is -0.514 (inactive).
For CCUUGCAGCAUCAGGACUUTT against Ascl2, the z-score was 4.06 (active).
As for CGUAUCUUAUAUCAGGAAATT against Trem1, the z-score is 0.513 (inactive).
For the sequence GAUGGUCAUCCUUCCUUUATT against Olfr341, the z-score is -0.737 (inactive).
For the sequence GGGACUUCAGACAGUUAUCTT against Ess2, the z-score was 1.69 (inactive).
As to GCUCAGCUGUGGGUAAUACTT against Raver2, the z-score was -2.77 (active).
For GCUGGAGAUCUAAAAACAGTT against Mphosph10, the z-score is 1.54 (inactive).
Take GGGACAAUACAUUGAUAGCTT against Vmn1r206: the z-score is -0.625 (inactive).
With GGAACCAGGUAGCAGAUCUTT against Cdk2ap2, the z-score was -2.61 (active).
CGGUCAACAUCAAUGGUAATT against Gkn1: the z-score was -1.28 (inactive).
In the case of GGCUGCUGACAUUUUCAUCTT against Lrrc28, the z-score was 1.53 (inactive).
In the case of CGGAAUGCCAAAGAUGUGGTT against Sult1d1, the z-score is -0.872 (inactive).
As to GCCAUGAGACACCUUCUCUTT against Olfr843, the z-score was -1.96 (inactive).
In the case of CGAUUUGCCUUAUUUUUCATT against Litaf, the z-score was 1.23 (inactive).
For GGGCCUGGAUUACUUACACTT against Srpk1, the z-score was 4.83 (active).
GGCAAAUCAUUGAUCAGAATT against Mtrf1: the z-score was -0.214 (inactive).
As to GGAUUGAGUCCUAUGAAGGTT against Stard3nl, the z-score was -1.09 (inactive).
Turning to GGAGCACUUGUGGAUCAAUTT against Efhd1, the z-score was 1.03 (inactive).
Regarding GGAUGUAAGGCCUUUUUUATT against Esr2, the z-score was 0.676 (inactive).
Consider GGAAAUGAUCUCUUUUGGATT against Bbs2, for which the z-score is -0.734 (inactive).
As for GGACCAAAUCCUCUGAUUCTT against Bud13, the z-score is 2.74 (active).
Under GGUGCUAAUGACCUUUGAATT against Dbp stands -1.5 (inactive); under GGGCACACCCAUGAAGACATT against Hnf1a, 4.58 (active); under GCUCAUGUUGCACUGGAAATT against Ulbp1, 1.22 (inactive).
For GCCCAUUGAUCCGGAGUAATT against Dusp28, the z-score is 0.252 (inactive).
Consider GGUGGAAUGAGGAAACAACTT against Cck, for which the z-score was -0.945 (inactive).
As for GGAGGACCCUAUGUCUAAUTT against Adora1, the z-score is 4.6 (active).
On to GGUUAUGAUCGGCAUCGCUTT against Fam24a, for which the z-score was -1.46 (inactive).
GGACUCUGUAGUUGAAGAUTT against Pogz: the z-score is -0.882 (inactive).
For GGACACAGAAUGUUCUUGGTT against Rps3, the z-score was 0.029 (inactive).
On to GGCAUCUCCCACAUUAGAGTT against Sell, for which the z-score was 0.949 (inactive).
The same measure for GGCUCUCUUUAGAACAGACTT against Rad17: 0.479 (inactive); for GGCUUGGUGAGCUACCUACTT against Wdr62: -0.839 (inactive).
Regarding GCCGGCUGUAUUCAGUACGTT against Hoxc9, the z-score was 3.06 (active).
On to GGGAUUUUGAGUUUGAUGCTT against Zc3h10, for which the z-score is -1.03 (inactive).
Regarding GCACAGGACUGAUGCUAAGTT against Wdr91, the z-score was 2.92 (active).
As for GGAUCAUAAAAAGAAUCACTT against Gpr21, the z-score is 0.851 (inactive).
With GGUUGCCAAUGACACUCGGTT against Trak2, the z-score is -0.342 (inactive).
As for GGAGUGACUCCUACAAAAUTT against Ms4a4b, the z-score was -2.01 (active).
The same measure for CGUGUUUGAUCACUACUCUTT against Tnfaip8l2: -0.593 (inactive); for GCUCUGUUUUUAACCAUCCTT against Ccnt2: 0.227 (inactive); for GGGCUAUGUUCGAAGUAAATT against Kbtbd3: -0.848 (inactive).
Under CCACAUCUCAUGUGAAACCTT against Olfr517 stands -0.927 (inactive); under CGCGACAGAAUCAGUACAATT against Hnf4g, 2.17 (active); under GGCCUUCAUUGAGAUGAACTT against Ptbp1, -1.17 (inactive).
On to CCUGAAACAUUCAGUGUCUTT against Apool, for which the z-score was 0.293 (inactive).
Consider GGGAGUUAAACUUCUCUGCTT against Tlr13, for which the z-score was -0.0637 (inactive).
For the sequence GGCAUAUAUACAUGCCUGCTT against Vmn1r215, the z-score was 0.833 (inactive).
In the case of ACUGUCAUGCACCCUAAAGTT against Olfr132, the z-score was 0.369 (inactive).
As for GGAGUCAGUACUGUAAAAUTT against Rin2, the z-score is -1.91 (inactive).
For GGUCAGGUCUUUUUAUACATT against Zfp354a, the z-score is 2.56 (active).
With “GCAACAAGUCUGGAGACAATT against Pebp1”, the z-score was -0.595 (inactive).
Regarding GGAGUCUGAAGAUGACAUGTT against Rplp1, the z-score is -0.775 (inactive).
Take CCAUGUUCGGACGUGGUCUTT against Shkbp1: the z-score was -1.17 (inactive).
Regarding GGAGCAAGACAUAUAGAAATT against Spsb2, the z-score is 2.26 (active).
Turning to GCAGCAGACACUCUGUACATT against Pcbp4, the z-score is -0.0747 (inactive).
Take GGGUUAAGGUAGUUUCUAATT against 4930579C12Rik: the z-score was 0.613 (inactive).
CCACCUAUUACAUGAUCUUTT against Rnf32: the z-score was -0.23 (inactive).
For the sequence GGAUGACCAGAACUUCAGUTT against Zfp956, the z-score was 2.84 (active).
As for GCAGUUGAGACAAUAUGUCTT against Trim31, the z-score was -1.8 (inactive).
Under GCUGAUGAACGAAUACAACTT against Kcnk5 stands 1.25 (inactive).
For the sequence GGAACACCAUGAAGAAGACTT against Gabarap, the z-score is -0.147 (inactive).
As for “GGAAAUGAAGACAUACCUGTT against Olfr175”, the z-score is 0.741 (inactive).
With GCUGAUGUCUCAACCUAGATT against Zkscan2, the z-score was -1.72 (inactive).
Turning to UCUCCUUCCUAACUUCAACTT against Tmem252, the z-score was 0.747 (inactive).
The same measure for GGAGGUUGCUACAUGGUUATT against Amz1: -0.644 (inactive).
Under GGAACAGCUGACCUACUUUTT against Ahi1 stands 1.08 (inactive); under GGGACUAAGAUGAAGCUGATT against Fam43a, -2.18 (active).
Under GCUUCAAUAACUGCGCAAGTT against Zkscan2 stands 0.547 (inactive); under GGAUUUUCACCAACAGCCUTT against Gh, 0.046 (inactive); under GGGUCUACGAAGAAUAGGGTT against Cxcl14, 0.744 (inactive).
CGUAUUAACGACAUAAGAGTT against Nckap1: the z-score is -0.169 (inactive).
As to GCACUUAUGGUUUAGAUGUTT against Prdm8, the z-score is -0.127 (inactive).
Regarding GGAAGGACUAUUUUCUUUCTT against Trak1, the z-score is 1.5 (inactive).
Consider GGAAAAAUUGCUUCUGACCTT against Rad51b, for which the z-score was -1.17 (inactive).
As to GGGCACUCAAGUGUAUGUCTT against Hpx, the z-score was 0.224 (inactive).
The same measure for GCACAAUGACGCACUUACCTT against Pik3r2: 0.693 (inactive).
As to GGCCCUUUGAGUCGUUCCUTT against Batf3, the z-score is 2.6 (active).
Consider GGUUAAAUGCCCGCCAACATT against Eif2ak4, for which the z-score was -0.876 (inactive).
In the case of GGUUCUAGGCAGUUUGAUATT against Tlnrd1, the z-score is 1.64 (inactive).
GGAAAACCUAAUAAGGUUCTT against Iqce: the z-score was 2.72 (active).
As to GGUGACAGAUGUUUAUGAGTT against Ccdc28b, the z-score was -1.91 (inactive).
Regarding GGCGUGUUGAGACAAUCCUTT against Lkaaear1, the z-score is -0.815 (inactive).
Under GCCAUGCAAAUCGAUGGGUTT against Rora stands -2.69 (active); under GGCAAAAGAAUCGUUCUCATT against Ppat, -0.848 (inactive); under GGUAAUUGAGCUGAGUUCUTT against Rad54l2, 0.479 (inactive).
On to ACGAUAUGUUGACCUUGGCTT against Cyp2c67, for which the z-score is -0.274 (inactive).
As for GGCCGUUUUUUGGCAUCGUTT against Acss1, the z-score is -1.71 (inactive).
Under GCCACUACAUAAAAUAGUCTT against Ube2z stands 0.0966 (inactive); under GGUGAAAGUACUGAGGAAGTT against Rlim, 2.45 (active).
As to GGAAUGGUUUUAUUUUUGGTT against Noa1, the z-score was -0.0245 (inactive).
Take GCUUCCUACGGUGUGUCAATT against Hnrnpu: the z-score is -2.43 (active).
Take GGAAAGAAACUAAGGAAAATT against Arhgap15: the z-score is 0.628 (inactive).
Under GCACUUUGUAUAUCUUUCCTT against Btd stands 1.51 (inactive); under GGAGGCAAAAAUGAUGCUATT against Slpi, 1.97 (inactive).

These data come from PubChem BioAssay AID1508600 (Functional Genomics Laboratory (NCATS/FGL), 2020).
